This passage reports inhibition results from PubChem BioAssay AID1578 (Sanford-Burnham Center for Chemical Genomics, 2009).

The whole screen tested about 290,000 compounds, of which about 3,000 (1%) were called active. Rule as the data show it: active = inhibition mostly above about 36% (no sharp cut-off); inactive = mostly below about 34%. The sample as a whole holds a higher share of actives than the screen did.

The test can be described thus: NOD1 signaling inhibitors, primary screen, cell-based, luminescence, uHTS (AID 1578).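 Also: HEK-293T reporter cells stimulated with the NOD1 agonist gamma-tri-DAP.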 Particulars: NOD1-driven NF-kB luciferase reporter cells, at 4 µM, stronger effect = higher value. (In a reporter assay the amount or activity of a reporter protein is the signal.)
One may read the inhibition as the relative decrease from the control value, in per cent. As for `COc1ccc(C(c2nnnn2C(C)C)N2CCN(C(=O)c3ccco3)CC2)cc1` (stereo not given), the inhibition is 10.7% (inactive). Then `O=C1C(=C2SCCCS2)CC/C1=C\c1ccc(F)cc1`, with 76.9% (active). As for `C/C(=N\NC(=O)c1cccc(Br)c1)c1cccc(NC(=O)c2ccc(C)o2)c1`, the inhibition was -55.5% (inactive). On to `COc1cc(C=C(c2nc3ccccc3s2)c2nc3ccccc3s2)ccc1O`, for which the inhibition is 7.4% (inactive). In the case of `Cc1ccc(-c2cc(C)nc3ncnn23)cc1`, the inhibition was -4.1% (inactive). Consider `CC1=C(C(=O)OCc2ccc3c(c2)OCO3)C(c2cccc([N+](=O)[O-])c2)NC(=O)N1` (stereo not given), for which the inhibition is 63.2% (active). The result for `CCOCCn1c(=NC(=O)/C=C/c2ccccc2Cl)sc2cc(NC(C)=O)ccc21` reads 18.1% (inactive); that for `CN(C)CCCNc1ncnc2scc(-c3ccccc3)c12`, -40.3% (inactive). Then `c1ccc(C2=NNC(=NC3CC3)SC2)cc1`, with 59.6% (inactive). Then `O=C(CSc1nnc(-c2ccccc2)n1-c1ccccc1)c1cccs1`, with -1.9% (inactive); and `CCOC(=O)N1C/C(=C\c2ccccc2)C(=O)/C(=C/c2ccccc2)C1`, with 41.1% (active); and `Nc1ncnc(NCc2ccccc2)c1[N+](=O)[O-]`, with 37.6% (inactive).

`COc1ccc(CNCCC(c2ccccc2)c2ccc(OC(C)C)cc2)cc1OC` (stereo not given): the inhibition is -3.1% (inactive). With `CCOC(=O)c1ccc(N/N=C/c2cc(Br)cc([N+](=O)[O-])c2O)cc1`, the inhibition is 97.2% (active). Then `Cc1nccn1CCCNC(=O)C1CCC(=O)N(Cc2ccccc2F)C1` (stereo not given), with -13.5% (inactive); and `Cc1ccc(C2(CC(=O)O)CCOC(C)(C)C2)cc1` (stereo not given), with 5.4% (inactive). The result for `Oc1c(Br)cc(Br)cc1C=Nc1ccc2[nH]ncc2c1` reads 8.5% (inactive). The result for `CCN(CC)CC(=O)NCc1cc(-c2ccc(OC)cc2)no1` reads -8.1% (inactive).

`CCN1C=C(Cc2ccc(F)cc2)C2=C(C1)C(c1ccc(F)cc1)C(C#N)=C(N)O2` (stereo not given): the inhibition was 21.1% (inactive). Then `CC(=O)N(C(C)=O)c1ncnc2c1c(-c1ccc(Cl)cc1)nn2C(C)(C)C`, with 71.2% (active); and `CCN(CC(=O)NC1CCS(=O)(=O)C1)S(=O)(=O)c1ccc(C)cc1C` (stereo not given), with -12% (inactive). Then `O=C(CCc1nc2ccccc2c(=O)[nH]1)Nc1ccc(F)cc1`, with -23.2% (inactive). The result for `COc1ccc(NC(=O)NC2(C(=O)N3CCCCCC3)CCCCC2)cc1` reads -9.8% (inactive); that for `O=C(Nc1scc(-c2cccs2)c1C(=O)O)c1cccs1`, -40.1% (inactive); that for `BrC(=C\c1ccccc1)/C=N/n1cnnc1`, 66.7% (active).

On to `Cc1cc(CNC(=O)c2ccc(C)c([N+](=O)[O-])c2)c2ccccc2n1`, for which the inhibition is 26.1% (inactive). Consider `CN(C)CCNC(=O)c1c(CSc2ccccc2)noc1C(=O)NCc1ccccc1`, for which the inhibition was -3.7% (inactive).

With `CC1CN(CCc2ccccc2)c2nc3c(c(=O)n(C)c(=O)n3C)n2C1` (stereo not given), the inhibition was -12.5% (inactive). The result for `c1ccc2nc(-c3ccc(N4CCOCC4)cc3)ccc2c1` reads 11% (inactive); that for `CCc1nc(Nc2ccc(N3CCN(C(C)=O)CC3)cc2)c2oc3ccccc3c2n1`, 7.6% (inactive).

For `CC(=O)c1ccc(NC(=O)c2cnsn2)cc1`, the inhibition was 44.1% (inactive). For the compound `COc1cccc(/C=N/Nc2ccccc2C(=O)O)c1O`, the inhibition was -5.1% (inactive). The result for `CCC1=Nc2cc(C(=O)NCC3CCCO3)ccc2Sc2ccc(Br)cc21` (stereo not given) reads 51.7% (active); that for `O=C1C2CCCN2C(c2ccc(F)cc2)N1c1cccc(Cl)c1` (stereo not given), -10.3% (inactive); that for `CCOc1ncccc1C(=O)Nc1nnc(C)s1`, -28.7% (inactive).

Regarding `O=C(c1ccc(F)cc1)n1c(NCc2ccccc2)n[nH]c1=S`, the inhibition was -17.3% (inactive).

Turning to `O=C(NCc1cccnc1)c1ccc2c(c1)C(=O)N(Cc1ccccc1)C2=O`, the inhibition was -4.4% (inactive). The result for `CCOC(=O)N1CCC(N(CCN(C)C)C(=S)Nc2cc(Cl)cc(Cl)c2)CC1` reads 65.6% (active); that for `Clc1ccc(CN2CCc3c([nH]c4ccccc34)C2)cc1Cl`, -1.2% (inactive); that for `O=C(/C=C/c1cccc(O)c1)c1cccnc1`, -20.2% (inactive). As for `CCCCC/C(=N\NC(=O)Nc1ccccc1)c1ccccc1`, the inhibition was -2.9% (inactive). The result for `COCCNC(=O)C(C)N1c2cccc3cccc(c23)S1(=O)=O` (stereo not given) reads -37.7% (inactive); that for `O=[N+]([O-])c1ccc(Sc2n[nH]c(-c3ccncc3)n2)nc1`, -10.2% (inactive); that for `O=C(Nc1ccc(Cl)cc1)Nc1ccccc1Sc1ncc([N+](=O)[O-])s1`, -6.5% (inactive). The result for `N#C/C(=C/c1ccc(Sc2nc3ccccc3[nH]2)o1)c1cccc(F)c1` reads 76.3% (active); that for `Cc1noc(C)c1S(=O)(=O)N1CCCC(C(=O)c2cccc(OC(C)C)c2)C1` (stereo not given), 4.9% (inactive); that for `CCCCOC(=O)c1cccnc1`, 9.9% (inactive). Then `COc1cc(O)c2c(c1)OC(C)(C)CC2=O`, with 5.2% (inactive); and `CS(=O)(=O)N(CC(=O)NCC1CCCO1)c1cc(Cl)ccc1Cl` (stereo not given), with 2.4% (inactive); and `Cc1ccc(CS(=O)(=O)CCC(=O)NCCCN2CCCC2)cc1`, with -5.9% (inactive).

Turning to `COc1ccc(-n2nnnc2SCC(=O)Nc2nc3c(s2)CCCC3)cc1`, the inhibition is 43.4% (inactive). Then `O=C(Nc1ccc2c(c1)nc1n2CCN(Cc2ccccc2)C1)c1cccs1`, with 89.9% (active). Then `COC(=O)c1c(NC(=O)CN2C(=O)NC3(CCC(C(C)(C)C)CC3)C2=O)sc2c1CCCCC2` (stereo not given), with -10.4% (inactive); and `CCOC(=O)c1[nH]cnc1C(=O)Nc1cccc(OC)c1`, with -3.5% (inactive). As to `Cc1ccc2oc(/N=C(\N)NC(=O)C3CC3)nc2c1`, the inhibition is -13.8% (inactive). Then `CC(C)(C)c1ccc(OCc2ccc(C(=O)NN)o2)cc1`, with -4.2% (inactive); and `O=C(NCCc1csc(-c2ccccc2)n1)c1ccccc1F`, with 28.3% (active); and `CC(C)Cc1nnc(NC(=O)CCC(=O)NC2CCCC2)s1`, with -20.3% (inactive). The result for `Cc1ccc(N/N=C(\C#N)C(=O)c2ccsc2)cc1` reads -5.4% (inactive). With `Nc1c(Cl)ncnc1N/N=C/c1ccnc2ccccc12`, the inhibition is 8.6% (inactive). As for `C/C(=C/Cc1c(O)cc2oc(C)cc(=O)c2c1O)COC1OC(CO)C(O)C(O)C1O` (stereo not given), the inhibition was -47.3% (inactive). Then `Cc1ccc(S(=O)(=O)N2Cc3ccccc3CC2C(=O)Nn2cnnc2)cc1` (stereo not given), with -8.2% (inactive); and `C[C@]1(C(=O)NCCc2c[nH]c3ccccc23)C=C[C@@H](Cc2ccccc2)N1C(=O)c1ccccc1`, with 84.6% (active); and `CC(C)c1nnc(NC(=O)c2ccc3c(c2)OCO3)s1`, with 62.9% (active). The result for `Cc1cc(/C=C2\NC(=S)NC2=O)c(C)n1-c1cccnc1` reads -14.7% (inactive). Regarding `N#C/C(=C\c1cn(-c2ccccc2)nc1-c1cccnc1)c1nnc2n1CCCCC2`, the inhibition was -13% (inactive). The result for `CNC(=S)Nc1cc(S(=O)(=O)Nc2cc(Cl)ccc2Cl)ccc1N1CCCC1` reads 2.1% (inactive); that for `O=C(CSC(=S)N1CCCCC1)Nc1nc(-c2ccccc2)c(-c2ccccc2)o1`, 9.9% (inactive); that for `CCOc1ccc(/C(O)=C2/C(=O)C(=O)N(c3ncccn3)C2c2ccc(C)cc2)cc1` (stereo not given), -0.8% (inactive).

In the case of `COc1cc(NC(=O)c2cnn3c(C(F)F)cc(C4CC4)nc23)c(OC)cc1Cl`, the inhibition is -21.7% (inactive). Then `O=C(O)CCn1[nH]c(=O)c2ccccc2c1=O`, with -7.7% (inactive); and `CC(=O)c1cc2c(cc1NC(=O)CCCC(=O)O)OCO2`, with -9.2% (inactive). Turning to `CC(C)[C@H](NC(=O)N1CCn2c1nc1ccccc12)C(=O)N[C@@H](C(=O)O)c1ccccc1`, the inhibition was 1.1% (inactive). Consider `Cc1nc2c(ccc3nc(NC(=O)Cc4cccc5ccccc45)sc32)s1`, for which the inhibition was -33% (inactive). The result for `Cc1ccc(C(=O)CSc2nnc3c4ccccc4nc(C(C)(C)C)n23)cc1` reads 92.5% (active); that for `CCOc1cc(/C=C2/C(=O)ON=C2C)cc(Br)c1O`, 25.8% (inactive). Take `CC(C)(C)c1cc(C(=S)N2CCN(CCO)CC2)cc(C(C)(C)C)c1O`: the inhibition was 11.9% (inactive). The result for `CN(C)CCN(C(=O)c1cccc2ccccc12)c1nc2cc3c(cc2s1)OCO3` reads 17.7% (inactive); that for `O=C(Cc1c(O)c2ccccc2oc1=O)c1ccc(C(F)(F)F)cc1`, -10.7% (inactive); that for `Cc1ccc(CS(=O)(=O)CCC(=O)NCCN2CCCCC2C)cc1` (stereo not given), 96.5% (active). The result for `COC(=O)COc1ccc2c(-c3ccc(OC)cc3)cc(=O)oc2c1` reads 1.6% (inactive); that for `Cc1ccc(NS(=O)(=O)c2ccc(-c3cnc(C4CC4)o3)cc2)cc1`, 37.3% (inactive); that for `Cc1nc(N2CCN(c3ccccn3)CC2)c2c(C)c(C(=O)Nc3ccc(Cl)cc3)sc2n1`, -14% (inactive).

Consider `COc1ccc(OCC(=O)Nc2ccc(NC(=O)c3ccccc3Cl)c(OC)c2)cc1`, for which the inhibition was -16.9% (inactive). Then `O=C(Nc1ccc(Cl)cc1)c1sccc1-n1cccc1`, with -13% (inactive). The result for `C(=N\Nc1nc2ccccc2[nH]1)/c1ccccc1` reads -71.3% (inactive); that for `CSc1ccc(OC2CCCCC2NS(=O)(=O)c2ccc(Cl)cc2)cc1` (stereo not given), 8.3% (inactive); that for `CCSc1nc(N)c(C#N)c(-c2ccccc2Cl)c1C#N`, -2.6% (inactive). The result for `COc1ccc(CCn2c(C)cc(C(=O)CSc3nnnn3-c3ccccc3)c2C)cc1OC` reads -55.4% (inactive); that for `Cc1cc(C)c2c(C)nn(-c3ccccc3)c2n1`, -3.5% (inactive); that for `O=C(NCc1ccccc1)C1CCCN(S(=O)(=O)c2ccc(-n3cnnn3)cc2)C1` (stereo not given), 34.5% (inactive). Consider `O=C(Nc1cccc([N+](=O)[O-])c1)C12CC3CC(C1)CC(n1cnc([N+](=O)[O-])n1)(C3)C2`, for which the inhibition was 92.1% (active). Then `C=CCC(O)(CCN1CCCCC1)c1ccccc1` (stereo not given), with -19.4% (inactive). Then `COc1ccc(/C=C/C(=O)Oc2ccc(C)cc2)cc1`, with -12.4% (inactive). Regarding `O=c1[nH]c(/C(Cl)=C/c2c(F)cccc2Cl)nc2cc(Cl)ccc12`, the inhibition was 25.9% (inactive).
